# Screen size: about 410,000 compounds; about 5,100 (1.2%) were called active. A call without a number means that no potency is given here. About 8% were inconclusive and are not listed. The call rests on the fitted dose curve; tested in HEK293T cells. The sample as a whole holds a higher share of actives than the screen did.
# Experiment: High Throughput Screening for Foot and Mouth Disease Virus Antivirals; further: read-out not given here; nearly all actives have a fitted effect of over 45% in size
# Settings: FMDV antiviral cell-based qHTS; series mostly up to 57.9 µM
# Potency means the concentration at half of the fitted maximal effect.
row,SMILES,Potency
1,c1cnc(NC2C3CC4CC(C3)CC2C4)nc1 (centres undefined),inactive
2,CCc1cnc2c(c1SCC(=O)c1ccccc1)c(=O)n(C)c(=O)n2C,inactive
3,NS(=O)(=O)c1ccc(CCNC(=O)CN2C(=O)c3ccccc3S2(=O)=O)cc1,inactive
4,Cc1cccc(CNc2cc(-c3ccccc3Cl)ncn2)c1,inactive
5,COc1ccc(CN(C)CCn2cc(C(=O)N3CCSCC3)nn2)cc1C,inactive
6,CC(=O)N1CCN(Cc2cc(=O)oc3cc(C)ccc23)CC1,inactive
7,COc1cccc(N2CCN(C(=O)CCCCCn3c(=O)[nH]c4ccccc4c3=O)CC2)c1,inactive
8,CCCCCn1c(SCCC(C)C)nc2c1c(=O)[nH]c(=O)n2C,39.8 µM (active)
9,CCCSc1ncc(Cl)c(C(=O)Nc2c(C(=O)Nc3ccccc3)oc3ccccc23)n1,inactive
10,CCn1cc(CN2CCC(C(=O)Nc3cccc(-c4cccc(Cl)c4)c3)CC2)cn1,inactive
11,Cc1c(C(=O)OC(C)C)sc(NC(=O)c2cccnc2)c1C#N,inactive
12,CNC(=O)N1c2ccccc2C=Cc2ccccc21,inactive
13,CCCCC(O)(CCCC)C(=O)NN(C(=O)CCl)c1ccccc1,31.6 µM (active)
14,CC(C)c1cc(C(=O)N2CCOc3ccc(CN4CCC(Oc5cccnc5)CC4)cc3C2)n[nH]1,inactive
15,CC(C)=CCC/C(C)=C/CC/C(C)=C/CC/C(C)=C/CO,inactive
16,COc1ccc(C2=Nc3cc(C)ccc3OC2)cc1,14.1 µM (active)
17,NC(=O)c1sc(-c2ccsc2)cc1N,inactive
18,COc1ccc(C(=O)NC2CCCc3c2cnn3-c2cccc(C)c2C)c(OC)n1 (centres undefined),17.8 µM (active)
19,COC(=O)[C@@H]1C[C@H](NC(=O)c2ccccc2C(F)(F)F)CN1Cc1cccc(O)c1,inactive
20,CC(=O)OCC(=O)[C@@]1(O)CCC2C3CCC4=CC(=O)CC[C@]4(C)C3C(=O)C[C@]21C (some centres undefined),inactive
21,Cc1ccc(Nc2nc(CSc3nnc(-c4ccncc4)n3-c3ccccc3C)cs2)cc1,31.6 µM (active)
22,COc1ccccc1CNc1nc2ccc(Cl)cc2n2cnnc12,inactive
23,COc1ccc(-n2c(CNC(=O)c3cc(C(F)(F)F)ccc3Cl)nnc2SC)cc1,inactive
24,CCOc1ccc(-c2ccc(SCC(=O)N3CCOCC3)nn2)cc1,inactive
